Measured values from ChEMBL document CHEMBL1157539, “Thousands of chemical starting points for antimalarial lead identification” (Nature, 2010).

Experiments:
Assay type in all cases: functional
Plasmodium falciparum [1] = test: GSK_TCMDC: Inhibition of Plasmodium falciparum 3D7 in whole red blood cells, using parasite LDH activity as an index of growth. Test compounds present at 2uM
Plasmodium falciparum [2] = test: GSK_TCMDC: Inhibition of Plasmodium falciparum Dd2 in whole red blood cells, using parasite LDH activity as an index of growth. Test compounds present at 2uM
HepG2 = test: GSK_TCMDC: Percent inhibition of human HepG2 cell line. Test compounds present at 10uM.

SMILES	Inhibition (Plasmodium falciparum [1]) [%]	Inhibition (Plasmodium falciparum [2]) [%]	Inhibition (HepG2) [%]
CCOC(=O)c1cnc2c(OC)cc(OC)c(Cl)c2c1Nc1ccccc1	99	100	13
CCOC(=O)c1ccc(NC(=O)Nc2ccc(-c3ccc(-c4nc5cc(C(F)(F)F)ccc5[nH]4)cc3)cc2)cc1	100	52	20
NC1CCN(Cc2cccc(-c3ccc(-c4nc5cc(F)ccc5[nH]4)cc3)c2)C1.O=C(O)C(F)(F)F (stereo not given)	99	99	24
COc1ccc(CC(=O)Nc2ccc(-c3cccc(-c4nc5cccc(C)c5[nH]4)c3)cc2)cc1O	96	30	6
CN(C)CCOc1ccc(-c2cc(-c3ccnc(N)n3)c(-c3ccc(Cl)c(O)c3)o2)cc1	100	91	14
Cc1cccc(Nc2nc(NCCCCN)nc3cc[nH]c(=O)c23)c1.O=C(O)C(F)(F)F	98	97	34
COc1cccc(OC)c1CN1CCC(N(C)CCCCCCCCN2CCC(OC(=O)Nc3ccccc3-c3ccccc3)CC2)CC1	99	100	100
O=C(N[C@H]1CCN(Cc2ccc(OC3CCN(Cc4ccccc4)CC3)c(Cl)c2)C1)c1ccc(Cl)c(Cl)c1.O=C(O)C(F)(F)F	99	11	59
N=C1NC(=O)C(=Cc2cn(-c3ccccc3)nc2-c2cccc(S(=O)(=O)N3CCCC3)c2)S1	85	68	0
O=C(CCCCCNC(=O)c1ccc(O)c(-c2ccc(Cl)c(Cl)c2)c1)NCCN1CCOCC1	95	0	0
Cl.O=C1COc2ccc(S(=O)(=O)N3CCC[C@@H]3CCN3CCC(c4c[nH]c5cnccc45)CC3)cc2N1	100	6	0
COc1ccccc1-c1csc(C(=O)NCC2CCN(Cc3ccc(C(C)C)cc3)C2)c1.O=C(O)C(F)(F)F (stereo not given)	81	6	24
O=C(/C=C/c1ccc(Cl)c(Cl)c1)NCCCCCN1CCC(CCNC(=O)c2snnc2-c2ccccc2)CC1	89	1	54
COc1ccc(CNC(=O)c2cnc3c(O)cccc3c2Nc2cccc(NC(=O)c3ccc(Cl)c(Cl)c3)c2)cc1.O=C(O)C(F)(F)F	96	89	54
CN(C(=O)/C=C/c1c(Cl)cccc1Cl)C1CCN(CCCCCNC(=O)/C=C/c2ccc(Cl)c(Cl)c2)CC1	92	62	78
CCN(CC)CCNC(=O)c1ccc(NC(=O)c2cc(-c3ccncc3)nc3ccccc23)cc1	97	2	1
CCN(CC)CCN(Cc1ccc(-c2ccc(C(F)(F)F)cc2)cc1)C(=O)c1ccc(-c2ccc(C#N)cc2)cc1	89	31	38
Cl.Oc1ccc2ccccc2c1CNC1CCCCCC1	83	33	9
CCCCCn1c(Sc2ccc(C#N)c([N+](=O)[O-])c2)nnc1-c1ccc(OC)cc1	88	44	8
COc1ccc(CNc2ccnc3cc(OC)ccc23)cc1	100	74	7

SMILES	Inhibition (Plasmodium falciparum [1]) [%]	Inhibition (Plasmodium falciparum [2]) [%]	Inhibition (HepG2) [%]
CN(C)CCCn1cncc1-c1ccc2ncnc(Nc3ccc4c(cnn4Cc4ccccc4)c3)c2c1	100	77	17
O=C(NCc1cccc(C(F)(F)F)c1)c1ccc(-c2nc3cc(F)c(F)cc3[nH]2)cc1	97	7	0
COc1ccccc1CCNc1nc(C)cc(N[C@@H](Cc2ccccc2)C(=O)NCCOc2ccccc2)n1.O=C(O)C(F)(F)F	100	76	20
CC1CN(c2ncc(-c3ccc(CNC4Cc5ccccc5C4)cc3)cn2)CC(C)N1.O=CO (stereo not given)	85	78	27
Cc1cccc2nc(-c3cccc(-c4cccc(NC(=O)c5ccc(C(N)=O)cc5)c4)c3)[nH]c12	100	34	25
COc1cccc2cc(C(=O)N[C@@H](CC(C)C)C(=O)N[C@H](C=NN3CC(=O)NC3=O)CC(C)C)oc12	86	64	3
N#Cc1ccc2[nH]cc(CN3CCC4(CC3)CN(CCNCc3ccccc3)C(=O)O4)c2c1.O=C(O)C(F)(F)F	100	0	0
Cc1ccc(Nc2ccnc3cc(-c4nccs4)ccc23)cc1C(O)c1ccccc1.Cl (stereo not given)	85	83	23
Cc1cc(N(C)C2CCN(C)C2)nc(Nc2ccc(Cl)cc2)n1 (stereo not given)	100	88	8
Cc1c(-c2ccc(C(=O)NC3CC(C)(C)NC(C)(C)C3)cc2)[nH]c2cc(Cl)c(Cl)cc12	98	68	34
O=[N+]([O-])c1cccc(C(Nc2ccccn2)c2ccc3cccnc3c2O)c1 (stereo not given)	86	29	53
O=C(/C=C/c1ccc(Cl)c(Cl)c1)N1CCC(CN2CCC(c3c[nH]c4ccncc34)CC2)CC1	100	72	44
COc1cccc(Nc2nccc(-c3c(-c4cccc(NC(=O)c5c(F)cccc5F)c4)nn4ccccc34)n2)c1	98	98	35
COc1cccc(Nc2nc(C)cc(Nc3cccc(C#N)c3)n2)c1	100	92	0
Cc1cc(N)nc2ccc(-c3ccc(CN)cc3)cc12	100	93	4
CCC(C)c1ccc(Nc2nc(C)cc(N(CC)CCCN3CCCCC3)n2)cc1.O=C(O)C(F)(F)F (stereo not given)	100	83	55
Cc1cccc2nc(-c3ccc(-c4ccc(CN5CCN(C6CCN(C)CC6)CC5)cc4)s3)[nH]c12.O=C(O)C(F)(F)F	100	100	97
Cc1ccc(Nc2nc3cc(Nc4ccnc(Nc5cccc(CS(C)(=O)=O)c5)n4)ccc3o2)cc1.O=C(O)C(F)(F)F	100	81	55
CCOc1ccc(-c2n[nH]c(C(F)(F)F)c2-c2ccccc2OC)c(O)c1	86	12	22
O=[N+]([O-])c1cccc(-c2nc(-c3ccc(Br)cc3)[nH]c2-c2ccc(Br)cc2)c1	99	44	6

SMILES	Inhibition (Plasmodium falciparum [1]) [%]	Inhibition (Plasmodium falciparum [2]) [%]	Inhibition (HepG2) [%]
CCCN1CCN(Cc2ccc(C(=O)Nc3ccc(Cl)cc3)cc2)CC1.O=C(O)C(F)(F)F	94	14	48
Cc1nn(-c2ccccc2)c2nc(-c3ccccc3)cc(C(=O)N3CCOCC3)c12	93	67	6
CN(CCCNc1ccc(C(=O)Nc2ccc(C(F)(F)F)cc2)cc1[N+](=O)[O-])Cc1ccccc1	100	48	25
CCC(C)c1ccc(O)c(NC(=O)c2cncc(Br)c2)c1 (stereo not given)	100	16	0
CCC(C)NC(=O)CN1CN(c2ccccc2)C2(CCN(C(=O)c3ccc(-c4ccccc4)cc3)CC2)C1=O (stereo not given)	100	100	0
COc1cccc(CCc2c(CCNCCCCCCNCCc3ccccc3)ccc(OC)c2OC)c1.Cl	100	69	100
CON=Cc1sc(CNCCCN=c2cc(O)c3ccccc3[nH]2)c(C)c1Br.Cl	96	63	0
CCc1cn(C)c2c(N3CCCC3=O)cc(C(=O)N[C@@H](Cc3ccccc3)[C@H](O)CNC(C)(C)c3cccc(OC)c3)cc12	95	99	9
O=C(Nc1cccc(CN2CCCN(Cc3ccccc3)CC2)c1)c1ccc(Cl)c(Cl)c1.O=C(O)C(F)(F)F	95	16	23
O=C(/C=C/c1ccc(Cl)c(Cl)c1)NC1CCC(CN2CCC(c3nc4cc(O)ccc4[nH]3)CC2)CC1 (stereo not given)	100	84	41
Cc1[nH]n(-c2cccc(Cl)c2)c(=O)c1-c1ccc(Cl)cc1	99	41	0
Cl.FC(F)(F)c1cc(Nc2ncnc3ccc(Br)cc23)ccc1OCc1ccccc1	87	9	12
CN(C)CCOc1ccc2c(c1)OC(C)(C)C=C2c1cccc2ccccc12.Cl	95	48	66
COc1cc2ncnc(Nc3ccc(OCc4ccccc4Br)c(OC)c3)c2cc1OC.Cl	100	62	11
N#CCCn1nc(-c2ccc(Cl)cc2)c2c(c1=O)CCCC2	94	32	0
CCc1sc(N2CCN(C)CC2)nc1C(=O)Nc1ccc(F)cc1C(F)(F)F.O=C(O)C(F)(F)F	100	98	0
CC(C)c1ccc(NC(=O)N2CCc3ccc(OCCN(C(C)C)C(C)C)cc32)c(Br)c1.O=C(O)C(F)(F)F	86	5	6
Cc1cnc(C[S+]([O-])c2nc3cc(C(F)(F)F)ccc3[nH]2)cc1OCc1ccccc1 (stereo not given)	93	76	0
Cc1cccc2nc(-c3ccc(-c4ccc(CN5CCN(c6ccc(C#N)cn6)CC5)cc4)s3)[nH]c12.O=C(O)C(F)(F)F	98	44	10
O=C(O)C(F)(F)F.OCC1CCN(Cc2cccc(-c3ccc(-c4nc5cc(C(F)(F)F)ccc5[nH]4)cc3)c2)CC1	100	95	25
